# PubChem BioAssay AID1532 (PCMD, 2009)
# The whole screen tested about 110,000 compounds, of which about 420 (0.38%) were called active. Cut-off read from the data, not from the text of the source: active = inhibition above about 30% (passing the limit was not always enough); inconclusive = no clear call, values can overlap the other calls. The full list was thinned out, with actives kept by preference.
# Test system: RmlC (dTDP-4-dehydrorhamnose 3,5-epimerase) and RmlD (dTDP-4-dehydrorhamnose reductase), coupled enzyme assay
# Test: RmlC and RmlD coupled enzyme inhibitors, primary screen, biochemical, 384-well, compound mixtures, retest (AID 1532)
# Details: 384-well mixture HTS, at 5.5 µM, active compounds read high
row,SMILES,inhibition
1,Cc1ccc(-c2cc(=O)c3ccc(F)cc3[nH]2)cc1,-13.2% (inactive)
2,COC(C[C@H](O)CC(=O)COCc1ccccc1)OC,-6.86% (inactive)
3,CCOC(=O)/C=C/CN(C(=O)OC(C)(C)C)S(=O)(=O)N1CC=CC1,-3.8% (inactive)
4,C/C=C(\C)C(=O)N1CC2(CC(c3cccc(NC(=O)CCCCC)c3)=NO2)C[C@@H]1C(N)=O (stereo partly specified),-5.61% (inactive)
5,CCOC(=O)c1sc(NC(=O)CSc2nc3c(c(=O)n2-c2ccccc2)SCC3)c(C(=O)OCC)c1C,-104% (inactive)
6,Cc1cccc(NC(=O)c2sc3nc4c(c(-c5ccco5)c3c2N)CCC4)c1,20.3% (inactive)
7,COC(C[C@H](O)CC(=O)[C@@H](C)OCc1ccccc1)OC,5.9% (inactive)
8,COc1ccc(C2/C=C\CN(CC(C)C)CC(=O)N2Cc2ccc(F)cc2)cc1 (stereo unspecified),-6.08% (inactive)
9,NC(=O)CC[C@@H]1NC(=O)[C@H](CO)NC(=O)c2cc([N+](=O)[O-])cc(I)c2NCC[C@@H](C(N)=O)NC1=O,-1.33% (inactive)
10,Cc1cc(C(=O)Nc2c(C)n(C)n(-c3ccccc3)c2=O)cs1,-9.2% (inactive)
11,c1ccc(-c2ccnc3nc(-n4cccc4)nn23)cc1,-3.61% (inactive)
12,Cn1ccnc1-c1nnn(-c2ccc(F)cc2)n1,-8.61% (inactive)
13,O=C1N[C@H](Cc2ccccc2)C(=O)N[C@H]1Cc1cn(S(=O)(=O)c2ccccc2)c2ccccc12,-14.5% (inactive)
14,COC(C[C@@H](O)[C@H](C)[C@H](O)COCc1ccccc1)OC,2.05% (inactive)
15,CCN1C(=O)N[C@@H](c2ccccc2)[C@H](C(C)=O)[C@H]1C,-8.96% (inactive)
16,COC(C[C@@H]1O[C@@H]1C(=O)[C@H](C)OCc1ccccc1)OC,-11.7% (inactive)
17,O=C1CC2(CCCC2)Oc2ccc(Cl)cc21,2.74% (inactive)
18,O=C(Nc1ccccc1)c1ccccc1NC(=O)C(F)(F)F,8.91% (inactive)
19,C#CCO[C@@H]1C[C@H](n2cnc3c(=O)[nH]c(NC(=O)C(C)C)nc32)O[C@@H]1CO,17.4% (inactive)
20,c1ccc(-c2cn3c(n2)CCc2ccc4cccnc4c2-3)cc1,-52.8% (inactive)
21,CCOC(=O)c1ccccc1NC(=O)c1c(N)n(C)c(=O)[nH]c1=O,7.68% (inactive)
